The record followed here is PubChem BioAssay (Tox21).

Results filed as inconclusive are left out. The source holds several records for some structures; these can differ, active in one and inactive in another. Active and inactive are the calls of the source. Unless noted, calls come from the whole dose curve; as a rule, active = well fitted curve in the direction sought with a large enough effect in the repeat runs; inconclusive = weak or mixed curves; inactive = no such curve, though single readings can be large; an effect the other way counts as inactive or inconclusive.

A short description of assay [1]: A CellTox Green Cytotoxicity Assay to monitor cytotoxicity in HepG2 cells - 8 hour (AID 1224890). Note: nearly all actives have a fitted effect of over 45% in size. Summed up: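 HepG2 cells were seeded together with the CellTox Green dye at 600 cells/well, left 5 h at 37 C/5% CO2, then given compounds in DMSO. Fluorescence from dye bound to dead-cell DNA was read repeatedly over 40 h of treatment at 37 C.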
The nature of assay [2]: qHTS assay to identify small molecule antagonists of the estrogen receptor alpha (ER-alpha) signaling pathway using the BG1 cell line in the presence of 0.1 nM 17-beta-estradiol - cell viability counter screen (AID 1259241). Note: nearly all actives have a fitted effect of over 40% in size. Summed up: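 CellTiter-Fluor read (30 min, 37C) on ER-alpha/ERE-luc VM7Luc4E2 cells; 22 hr compound treatment; agonist 0.1 nM E2 final; same-well multiplex.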

Assay [3] in a line: qHTS assay to identify small molecule antagonists of the androgen receptor (AR) signaling pathway using the MDA cell line in the presence of 0.5 nM R1881 - cell viability counter screen (AID 1259242). Note: nearly all actives have a fitted effect of over 45% in size. In a few lines:
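MDA-kb2 cells (human breast carcinoma, stably carrying MMTV-luciferase reporter) were exposed to compounds with 0.5 nM R1881 (final) for 16 hr at 37C, 0% CO2; viability then read as live-cell protease fluorescence (CellTiter-Fluor, 30 min) in the same wells.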
On the technique in general: In qHTS, concentration-response curves come from the screen itself.

Assay [4] concerns the target Estrogen receptor (Homo sapiens) (UniProt P03372). The assay is described as follows: qHTS assay to identify small molecule antagonists of the estrogen receptor alpha (ER-alpha) signaling pathway using the BG1 cell line in the presence of 0.1 nM 17-beta-estradiol (AID 1259244). Note: nearly all actives have a fitted effect of over 50% in size. Summed up: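 VM7Luc4E2 cells (endogenous full-length ER-alpha, stable 4xERE-luciferase) were grown 5 days in phenol red-free medium with charcoal-stripped FBS, then exposed 22 h at 37C to compounds plus 0.1 nM (final) 17beta-estradiol; ONE-Glo luminescence read-out.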

A short description of assay [5]: qHTS assay to identify small molecule phospholipidosis (PLD) inducers (AID 1259344; active = well fitted curve in the direction sought with a large enough effect; an effect the other way counts as inactive or inconclusive). In a few lines: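 HepG2 cells on collagen I, attached 4 h at 37 C, were co-treated with compound and LipidTOX Red dye for 24 h at 37 C, then fixed with paraformaldehyde plus Hoechst 33342 and imaged by high-content microscopy for phospholipid accumulation.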
A short description of assay [6]: qHTS assay to identify small molecule HDAC inhibitors (AID 1259364). Note: nearly all actives have a fitted effect of over 45% in size. Note: potency is the fitted concentration of half-maximal effect. Summed up:
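Wild-type HCT-116 cells were plated overnight, exposed to compounds for 2 h at 37 °C, then given HDAC-Glo class I/II luminogenic reagent for 30 min at room temperature before luminescence was read.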

Assay [7] in a line: qHTS assay to identify small molecule HDAC inhibitors - cell viability counter screen (AID 1259365). Note: series mostly up to about 92 µM; nearly all actives have a fitted effect of over 50% in size. Summed up:
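To flag cytotoxic hits, 1,500 wild-type HCT-116 cells per well, plated the day before, receive test compounds for 2hr at 37 C before CellTiter-Glo reagent and a luminescence read.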

A short description of assay [8]: qHTS assay to identify small molecule agonists of the sonic hedgehog signaling (Shh) pathway - cell viability counter screen (AID 1259366). Note: nearly all actives have a fitted effect of over 50% in size. In a few lines: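 Fluorescence from CellTiter-Fluor reports live cells in this counter screen. NIH/3T3-derived Gli1-Luc reporter cells receive test compounds for 24hr at 37C; reagent goes in at 23hr.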
A short description of assay [9]: qHTS assay to identify small molecule antagonists of the sonic hedgehog signaling (Shh) pathway - cell viability counter screen (AID 1259367). Note: nearly all actives have a fitted effect of over 55% in size. In a few lines: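 NIH/3T3-derived Gli1-Luc reporter cells (2,000 per well) rested 4 hr at 37 C, then received DMSO compounds plus conditioned medium. After 23 hr of treatment, CellTiter-Fluor was added for 1 hr at 37C and fluorescence read.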

Assay [10] is described as follows: qHTS assay to identify small molecule agonists of the sonic hedgehog signaling (Shh) pathway (AID 1259368; calls by dose curve; note: series mostly up to about 92 µM; nearly all actives have a fitted effect of over 15% in size). Summed up: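 NIH/3T3-derived 3T3Gli1-Luc cells carrying a stably integrated Gli1 response element–firefly luciferase reporter were plated, left 4 hr at 37 C, then given compounds in DMSO for 24 hr. Luminescence was read 30 min after adding luciferase reagent.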

Assay [11] in a line: qHTS assay to identify small molecule antagonists of the sonic hedgehog signaling (Shh) pathway (AID 1259369; calls by dose curve; note: nearly all actives have a fitted effect of over 45% in size). Summed up: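 NIH/3T3-derived 3T3Gli1-Luc cells with stably integrated Gli1-Luc reporter were preincubated 4hr at 37 C, then given compounds in DMSO plus Shh conditioned medium and incubated 24hr. Firefly luciferase luminescence read after 30min reagent at room temperature.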

Assay [12] has as its target Estrogen receptor beta (Homo sapiens) (UniProt Q92731). Kind of assay: qHTS assay to identify small molecule agonists of the estrogen receptor beta (ER-beta) signaling pathway (AID 1259377; active = well fitted activation curve with a large enough effect in the signal ratio in the repeat runs, not every such curve was filed as active; the % refers to the signal ratio). Summed up:
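Screening used GripTite ER-beta-UAS-bla cells held in 2% charcoal-stripped FBS medium. After overnight (16 hr) compound incubation at 37C, beta-lactamase activity was detected with a FRET substrate by fluorescence.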

Assay [13] shares this target. The assay is described as follows: qHTS assay to identify small molecule antagonists of the estrogen receptor beta (ER-beta) signaling pathway (AID 1259378; active = well fitted inhibition curve with a large enough effect in the signal ratio in the repeat runs, not every such curve was filed as active; the % refers to the signal ratio). In a few lines:
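ER-beta-UAS-bla HEK293T (GripTite) cells in 2% charcoal-stripped FBS medium were preincubated 6 hr at 37C, dosed with compound, then stimulated with 1 nM E2 (final) for 16 hr; beta-lactamase reporter read by B/G FRET fluorescence after 2 hr substrate loading.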

The nature of assay [14]: qHTS assay to identify small molecule agonists of the androgen receptor (AR) signaling pathway in the presence of an antagonist - cell viability counter screen (AID 1259379). Note: series mostly up to about 92 µM; nearly all actives have a fitted effect of over 25% in size. In a few lines:
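MDA-kb2 human breast carcinoma cells (stable MMTV-luciferase, AR/GR responsive) were seeded 3,000 cells/well, pre-incubated 5 hr at 37C without CO2, then given 3.0uM nilutamide and compounds at 15 concentrations for 16 hr. Viability was read by CellTiter-Fluor fluorescence.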

A short description of assay [15]: qHTS assay to identify small molecule agonists of the estrogen receptor beta (ER-beta) signaling pathway - cell viability counter screen (AID 1259380). Note: nearly all actives have a fitted effect of over 30% in size. Summed up: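 ER-beta-UAS-bla HEK293T cells in medium with 2% charcoal-stripped FBS were preincubated 6 hr at 37C, dosed with compound in DMSO for 16 hr, then after the bla read, CellTiter-Glo was added for 30 min at room temperature; luminescence recorded.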

Assay [16] can be described thus: qHTS assay to identify small molecule antagonists of the estrogen receptor beta (ER-beta) signaling pathway - cell viability counter screen (AID 1259382). Note: series mostly up to about 92 µM; nearly all actives have a fitted effect of over 55% in size. Summed up:
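ER-beta-UAS-bla HEK293T cells (2,000/well, 2% charcoal-stripped FBS) were pre-incubated 6 hr at 37C, then given compound plus 1nM final 17-beta-estradiol for 16 hr. Viability was read in the same wells by CellTiter-Glo luminescence after 30 min at room temperature.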

Assay [17] concerns the target Estrogen receptor (Homo sapiens) (UniProt P03372). The assay is described as follows: qHTS assay to identify small molecule agonists of the estrogen receptor alpha (ER-alpha) signaling pathway in the presence of an antagonist (AID 1259383; calls by dose curve; note: nearly all actives have a fitted effect of over 15% in size; note: potency is the fitted concentration of half-maximal effect; for activation: top concentration of the series differs between compounds). Summed up:
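VM7Luc4E2 cells (endogenous full-length ER-alpha, 4×ERE-luciferase) were precultured 5 days in phenol red-free medium with 10% charcoal-stripped FBS, given 10.0nM ICI-182,780 (final), then treated with compounds at 15 concentrations for 22hr at 37C; luminescence read with ONE-Glo.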

Assay [18] in a line: qHTS assay to identify small molecule agonists or antagonists of the thyroid stimulating hormone receptor (TSHR) signaling pathway - wild type cell line counter screen (AID 1259384; calls by dose curve). In a few lines:
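Wild-type HEK293 cells were plated 18 h at 37 C/5% CO2, pin-dosed with compound plus Ro20-1724 medium, held 30 min at room temperature, then given cAMP-d2 and anti-cAMP-cryptate; fluorescence was read after 1 h. Fifteen concentrations, triplicate.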

Assay [19] addresses Thyrotropin receptor (Homo sapiens) (UniProt P16473). The assay is described as follows: qHTS assay to identify small molecule antagonists of the thyroid stimulating hormone receptor (TSHR) signaling pathway (AID 1259385; calls by dose curve; note: nearly all actives have a fitted effect of over 20% in size). In a few lines:
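TSHR-HEK293 cells were plated and held 18 h at 37C/5% CO2, then given compound plus Ro20-1724 and stimulated with TSH at 1.5 ng/mL final. After 30 min at room temperature, cAMP was detected with cAMP-d2/anti-cAMP-cryptate (1 h) by fluorescence.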

Assay [20] has as its target Androgen receptor (Homo sapiens) (UniProt P10275). The assay is described as follows: qHTS assay to identify small molecule antagonists of the androgen receptor (AR) signaling pathway using the MDA cell line in the presence of 0.5 nM R1881 (AID 1259243). Note: nearly all actives have a fitted effect of over 50% in size. In a few lines:
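MDA-kb2 human breast carcinoma cells carrying an MMTV-luciferase reporter (AR- and GR-responsive) were plated, rested 5 hr at 37C, dosed with compounds, then stimulated with 0.5 nM R1881 (final) for 16 hr; luminescence was read after ONE-Glo.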

Estrogen receptor (Homo sapiens), sequence (P03372 whole entry, looked up): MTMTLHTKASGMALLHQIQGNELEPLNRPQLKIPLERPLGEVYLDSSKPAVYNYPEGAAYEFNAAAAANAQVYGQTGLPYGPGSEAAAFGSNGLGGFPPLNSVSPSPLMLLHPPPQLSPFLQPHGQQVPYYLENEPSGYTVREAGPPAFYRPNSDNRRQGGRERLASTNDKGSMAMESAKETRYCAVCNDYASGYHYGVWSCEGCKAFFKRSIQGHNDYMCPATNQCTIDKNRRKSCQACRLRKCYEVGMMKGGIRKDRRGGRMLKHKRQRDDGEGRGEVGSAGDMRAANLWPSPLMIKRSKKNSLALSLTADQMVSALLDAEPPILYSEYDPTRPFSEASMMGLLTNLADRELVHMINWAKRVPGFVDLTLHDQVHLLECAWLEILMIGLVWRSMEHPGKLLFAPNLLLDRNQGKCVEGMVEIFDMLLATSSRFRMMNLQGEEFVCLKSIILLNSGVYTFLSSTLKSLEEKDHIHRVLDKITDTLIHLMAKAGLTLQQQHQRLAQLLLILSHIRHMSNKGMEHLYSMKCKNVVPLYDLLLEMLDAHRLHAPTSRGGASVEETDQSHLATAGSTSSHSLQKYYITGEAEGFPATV
Estrogen receptor beta (Homo sapiens), sequence (Q92731 whole entry, looked up): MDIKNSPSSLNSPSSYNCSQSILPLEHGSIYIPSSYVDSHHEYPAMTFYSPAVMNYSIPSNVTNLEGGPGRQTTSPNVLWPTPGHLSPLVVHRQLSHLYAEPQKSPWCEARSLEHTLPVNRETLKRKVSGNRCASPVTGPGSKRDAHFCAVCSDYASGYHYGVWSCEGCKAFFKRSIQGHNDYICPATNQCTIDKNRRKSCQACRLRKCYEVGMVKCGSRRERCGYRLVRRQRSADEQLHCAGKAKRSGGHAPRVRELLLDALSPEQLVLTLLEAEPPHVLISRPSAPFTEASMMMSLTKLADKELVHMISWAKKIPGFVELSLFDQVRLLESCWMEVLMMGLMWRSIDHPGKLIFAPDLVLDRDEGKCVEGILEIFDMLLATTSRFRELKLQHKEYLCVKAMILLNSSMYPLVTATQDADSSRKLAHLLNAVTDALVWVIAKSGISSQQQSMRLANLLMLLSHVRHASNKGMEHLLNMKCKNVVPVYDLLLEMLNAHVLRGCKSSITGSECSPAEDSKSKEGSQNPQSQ
Thyrotropin receptor (Homo sapiens), sequence (P16473 whole entry, looked up): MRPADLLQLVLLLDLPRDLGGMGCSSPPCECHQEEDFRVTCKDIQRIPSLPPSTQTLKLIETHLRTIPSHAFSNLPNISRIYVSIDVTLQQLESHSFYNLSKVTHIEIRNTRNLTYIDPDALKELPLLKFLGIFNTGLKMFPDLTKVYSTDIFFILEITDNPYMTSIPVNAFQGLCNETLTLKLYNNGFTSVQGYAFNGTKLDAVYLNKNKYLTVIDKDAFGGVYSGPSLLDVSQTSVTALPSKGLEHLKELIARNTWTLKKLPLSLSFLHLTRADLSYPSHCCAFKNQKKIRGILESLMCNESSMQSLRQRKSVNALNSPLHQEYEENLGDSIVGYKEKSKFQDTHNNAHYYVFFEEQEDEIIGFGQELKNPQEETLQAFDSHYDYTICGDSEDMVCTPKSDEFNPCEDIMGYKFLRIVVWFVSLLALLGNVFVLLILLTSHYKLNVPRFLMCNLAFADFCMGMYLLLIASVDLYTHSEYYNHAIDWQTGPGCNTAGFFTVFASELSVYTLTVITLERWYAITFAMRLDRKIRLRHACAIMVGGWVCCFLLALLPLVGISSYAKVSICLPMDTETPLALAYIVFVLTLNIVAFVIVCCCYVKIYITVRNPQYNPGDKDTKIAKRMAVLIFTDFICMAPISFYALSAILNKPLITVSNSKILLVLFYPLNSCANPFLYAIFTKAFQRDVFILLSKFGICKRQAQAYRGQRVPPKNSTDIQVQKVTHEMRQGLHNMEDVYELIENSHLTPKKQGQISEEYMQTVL
Androgen receptor (Homo sapiens), sequence (P10275 whole entry, looked up): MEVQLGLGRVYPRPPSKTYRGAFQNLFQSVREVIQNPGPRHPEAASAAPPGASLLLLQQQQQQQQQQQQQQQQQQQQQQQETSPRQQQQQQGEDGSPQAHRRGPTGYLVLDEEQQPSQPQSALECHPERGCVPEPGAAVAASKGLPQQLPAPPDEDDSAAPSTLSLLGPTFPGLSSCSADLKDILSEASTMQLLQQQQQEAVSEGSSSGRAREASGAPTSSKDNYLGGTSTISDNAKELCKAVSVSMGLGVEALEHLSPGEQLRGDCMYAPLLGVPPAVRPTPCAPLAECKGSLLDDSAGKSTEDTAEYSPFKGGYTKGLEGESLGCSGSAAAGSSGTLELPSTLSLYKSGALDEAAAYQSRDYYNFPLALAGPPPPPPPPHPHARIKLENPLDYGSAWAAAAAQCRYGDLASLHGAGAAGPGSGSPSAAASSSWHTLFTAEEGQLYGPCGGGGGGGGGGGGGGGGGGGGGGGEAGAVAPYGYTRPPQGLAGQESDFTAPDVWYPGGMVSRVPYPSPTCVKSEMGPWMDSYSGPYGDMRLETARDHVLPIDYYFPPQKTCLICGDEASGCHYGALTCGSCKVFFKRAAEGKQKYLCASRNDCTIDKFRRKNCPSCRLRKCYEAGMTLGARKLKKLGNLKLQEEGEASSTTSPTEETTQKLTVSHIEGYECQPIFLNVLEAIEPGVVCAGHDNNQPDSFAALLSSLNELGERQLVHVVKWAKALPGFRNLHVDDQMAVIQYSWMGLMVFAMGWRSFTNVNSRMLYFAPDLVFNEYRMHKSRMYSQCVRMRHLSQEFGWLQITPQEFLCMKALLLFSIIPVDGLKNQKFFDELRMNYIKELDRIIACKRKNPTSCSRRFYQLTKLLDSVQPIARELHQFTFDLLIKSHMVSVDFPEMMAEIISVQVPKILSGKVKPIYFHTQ

Take `COC(=O)c1ccccc1O`: the Potency entry in assay [1], in [2], in assay [3], in assay [4], in assay [6] and in [8] was “inactive” each time. Moreover, the Potency result in assay [9], in assay [11], in [12], in [13], in [14] and in assay [15] was “inactive” throughout. Further, the Potency entry in [16] and in assay [17] was “inactive” each time. Moreover, the result in [5], in assay [7], in assay [10], in assay [18] and in assay [19] was inactive.

For `CCOC(=O)/C=C\C(=O)OCC`, the Potency entry in assay [1], in [2], in assay [3], in assay [4], in assay [6] and in [8] was “inactive” throughout. Further, the Potency result in assay [9], in assay [11], in [15], in assay [16] and in assay [17] was “inactive” throughout. The call in assay [7], in assay [10], in [18] and in assay [19] was inactive.

Regarding `C[C@@H]1O[C@@H](OC[C@H]2O[C@@H](Oc3c(-c4ccc(O)c(O)c4)oc4cc(O)cc(O)c4c3=O)[C@H](O)[C@@H](O)[C@@H]2O)[C@H](O)[C@H](O)[C@H]1O`, the Potency result in assay [1], in [2], in [3], in [6], in assay [8] and in assay [9] was “inactive” in each case. The Potency result in assay [11], in assay [12], in assay [13], in assay [15] and in assay [16] was “inactive” each time. Also, the outcome in assay [20], in assay [5], in [7], in [10], in assay [18] and in assay [19] was inactive.

`CC1Cc2ccccc2N1NC(=O)c1ccc(Cl)c(S(N)(=O)=O)c1` (stereo not drawn): the Potency entry in assay [1], in assay [2], in assay [3], in assay [4], in [6] and in assay [8] was “inactive” each time. The Potency result in assay [9], in [11], in [12], in assay [13], in [14] and in assay [15] was “inactive” each time. Further, the Potency entry in [16] and in assay [17] was “inactive” each time. The outcome in assay [5], in [7], in assay [10], in [18] and in assay [19] was inactive.

As to `OC1CCCC1`, the Potency entry in assay [1], in assay [2], in [3], in assay [4], in assay [6] and in [8] was “inactive” throughout. In addition, the Potency entry in assay [9], in assay [11], in [12], in [13], in assay [14] and in [15] was “inactive” throughout. Moreover, the Potency result in [16] and in [17] was “inactive” in each case. In addition, the compound was classed as inactive in [7], in [10], in assay [18] and in assay [19].

On to `Oc1ccc(OCc2ccccc2)cc1`, for which the Potency result in assay [1], in assay [2], in [3], in [4], in assay [8] and in [9] was “inactive” in each case. Also, the Potency result in assay [11], in [12], in [13], in assay [14], in assay [15] and in assay [16] was “inactive” in each case. In addition, the compound was classed as inactive in [5], in [10], in assay [18] and in assay [19]. Besides, the Potency in assay [6] is 6.71 µM (active) and inactive; in assay [17], 15 µM (active) and inactive.

For `CCCCCCCCC`, the Potency entry in assay [1], in assay [2], in assay [3], in assay [4], in [6] and in assay [8] was “inactive” each time. The Potency result in assay [9], in assay [11], in assay [12], in assay [13], in [14] and in assay [15] was “inactive” throughout. Besides, the Potency entry in [16] and in [17] was “inactive” in each case. The compound was classed as inactive in assay [10], in [18] and in [19].
